ELG1 repair inh = qHTS screen for small molecules that inhibit ELG1-dependent DNA repair in human embryonic kidney (HEK293T) cells expressing luciferase-tagged ELG1; HEK293T ELG1-luciferase reporter, luminescence, 16 h; DNA damage induced by 5-fluorouridine; Potency, µM (titrated, usually from 46.1 µM), without a hit: at the highest dose activity change, negative = inhibition, actives largely listed as inhibitors; 2.3% of 330,000 active; further: potency means the concentration at half of the fitted maximal effect; nearly all actives have a fitted effect of over 55% in size
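HEK293T cells expressing luciferase-tagged ELG1 (2,000/well) received 5-Fluorouridine plus compound or DMSO for 16 hr at 37 °C. Luciferase was read by ONE-Glo luminescence after 30 min at room temperature.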
TDP1 cell CPT = qHTS for Inhibitors of human tyrosyl-DNA phosphodiesterase 1 (TDP1): qHTS in cells in presence of CPT; Potency, µM (titrated, usually from 46.2 µM), for the others: at the highest dose activity change, negative = growth inhibition, hits mostly inhibitors; 12% of 420,000 active; chicken DT40 Tdp1-/-;hTDP1 cells + 20 nM CPT, ATP luminescence, 48 h; further: potency means the concentration at half of the fitted maximal effect; nearly all actives have a fitted effect of over 55% in size
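Cell growth measured by CellTiter-Glo luminescence after a minimum 48 h, 37 C compound exposure with 20 nM CPT in Tdp1-knockout DT40 cells stably expressing hTDP1, seeded 400/well; qHTS titration format.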
Giardia kill = Small Molecules that selectively kill Giardia lamblia: qHTS. activity change, % at 7.66 µM, hits read low. Giardia lamblia trophozoite viability. 0.15% of 340,000 active; in the data active means activity change below about -80%; inconclusive means between about -30% and that limit;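 further: parasites exposed to compound for two days anaerobically before the ATP read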
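Luminescent ATP signal served as the viability read-out, measured 15-30 min after adding ATP detection reagent to trophozoites that had been incubated with compounds for 48 hrs at 37 deg C anaerobically at 100 cells/well.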
IL1B secr inh = qHTS for Inhibitors of Inflammasome Signaling: IL-1-beta AlphaLISA Primary Screen; THP-1 LPS/ATP IL-1B secretion, AlphaLISA, 16 h; hits give low values; activity change, % at 57.5 µM; 4.7% of 360,000 active; AID 743279, 2014; in the data active means activity change below about -50%; inconclusive means mostly about -30% to -49%
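Secreted IL-1B measured by AlphaLISA bead assay after 16 h compound exposure of THP-1 cells; compounds (final up to 57.5 uM) added 1 h before LPS (250 ng/mL) and ATP (1.25 mM) stimulation; lower signal means less secretion.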
TDP1 inh = qHTS Assay for Inhibitors of Tyrosyl-DNA Phosphodiesterase (TDP1) | Potency, µM (series often up to 130 µM), for inactives: top-dose activity change, negative = inhibition, usual class: inhibitors | 0.28% of 350,000 active | recombinant TDP1, AlphaScreen DNA substrate cleavage | AID 485290, 2010 | Tyrosyl-DNA phosphodiesterase 1 (Homo sapiens), Q9NUW8; further: potency means the concentration at half of the fitted maximal effect; nearly all actives have a fitted effect of over 40% in size
Target sequence (Q9NUW8 whole entry, looked up): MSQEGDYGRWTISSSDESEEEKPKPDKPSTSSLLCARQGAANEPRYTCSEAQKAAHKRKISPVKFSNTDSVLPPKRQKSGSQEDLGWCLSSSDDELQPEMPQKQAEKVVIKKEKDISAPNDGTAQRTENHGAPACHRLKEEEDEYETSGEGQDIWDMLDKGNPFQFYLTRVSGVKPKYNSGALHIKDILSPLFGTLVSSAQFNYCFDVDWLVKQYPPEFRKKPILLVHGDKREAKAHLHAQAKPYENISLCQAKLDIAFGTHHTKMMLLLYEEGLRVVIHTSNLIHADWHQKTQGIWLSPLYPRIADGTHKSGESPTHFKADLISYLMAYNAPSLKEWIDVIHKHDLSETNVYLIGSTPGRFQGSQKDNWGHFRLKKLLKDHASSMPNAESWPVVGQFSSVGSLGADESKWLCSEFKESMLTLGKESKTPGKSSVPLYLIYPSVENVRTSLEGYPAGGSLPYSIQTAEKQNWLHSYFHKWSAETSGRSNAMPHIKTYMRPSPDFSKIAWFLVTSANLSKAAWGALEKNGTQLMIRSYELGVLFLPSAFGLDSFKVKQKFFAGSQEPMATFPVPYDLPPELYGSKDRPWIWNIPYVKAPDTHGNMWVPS
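Recombinant human Tdp1 (E. coli-expressed, 1 nM final) preincubated with compounds 15 min at room temperature, then 5'-biotin/3'-phosphotyrosine-FITC DNA substrate (15 nM final) added for 5 min. AlphaScreen beads (10 ug/ml final) added 10 min; cleavage lowers signal.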
DT40 TDP1 no CPT = qHTS for Inhibitors of human tyrosyl-DNA phosphodiesterase 1 (TDP1): qHTS in cells in absence of CPT | AID 686978, 2013 | Potency, µM (doses to about 46.2 µM), without a hit: at the highest dose activity change, negative = growth inhibition, usual class: inhibitors | 15% of 420,000 active | DT40 Tdp1-/- hTDP1 cells, no CPT, ATP luminescence, 48 h; further: potency means the concentration at half of the fitted maximal effect; nearly all actives have a fitted effect of over 55% in size
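A cellular qHTS used chicken DT40 cells lacking endogenous Tdp1 but carrying stably transfected human TDP1. Compounds were applied without camptothecin, and cell growth kinetics were judged by ATP-dependent luminescence after ≥48 hr.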
* hit, by the source's call; i = inactive; ? = inconclusive; . = not tested or not shown; [ ] = remark or other dose. Most compounds without a hit are left out; they make up all but 19% or so of the library. Unless noted, the call rests on the fitted dose curve; in most records, active means well fitted curve in the direction sought with a large enough effect; inconclusive means small, poorly fitted or top-dose-only effect, or another doubt; inactive means no such curve, though single readings can be large; an effect the other way counts as inactive or inconclusive. On the % scale 0 is the no-effect control and ±100 the full control effect.

SMILES	ELG1 repair inh	TDP1 cell CPT	Giardia kill	IL1B secr inh	TDP1 inh	DT40 TDP1 no CPT
O=C(NCCc1ccccc1)Nc1ccc2c(c1)OCO2	?	-14%	-10	6	-6%	-27%
O=S(=O)(c1ccc(Cl)s1)N1CCN(CCc2ccccc2)CC1	1%	-21%	11	i	3%	-26%
CCN(CC)C(=O)Cn1nnc2sc(-c3ccccc3)cc2c1=O	.	?	.	.	2%	?
C=CCN(CC=C)C(=O)C1CCN(S(=O)(=O)c2ccc(N3CCCC3=O)cc2)CC1	-2%	-28%	10	-4	1%	?
c1ccc(CCNc2ccnc3cc4ccccc4cc23)cc1	?	5.8µM*	11	-102*	11%	7.3µM*
O=C(N/N=C/c1cc(Cl)cc([N+](=O)[O-])c1O)c1ccc2c(c1)OCO2	?	16µM*	-15	23	.	9.2µM*
O=C1OC(c2ccco2)=N/C1=C\c1ccc(-c2cccc(C(F)(F)F)c2)o1	13%	?	41	0	-3%	23µM*
Cc1cc(C)c2sc(N(CCN(C)C)C(=O)c3cc(Cl)sc3Cl)nc2c1	6%	?	0	-20	8%	?
O=C(NCCCO)c1nc2ccccc2s1	?	-18%	10	53	-1%	3%
CC1(C(=O)NS(=O)(=O)C2CC2)CCCN(C(=O)c2ccc(F)c(Cl)c2)C1 (centres undefined)	.	5.8µM*	.	16	.	5.2µM*
O=[N+]([O-])c1ccccc1/C=C/c1ccc2ccccc2n1	?	-40%	1	-79*	.	?
CCc1cc(Br)ccc1NC(=S)NCCc1ccccc1	?	?	-13	?	0%	21µM*
Cc1ccc2nc(-c3cccc(S(=O)(=O)N4CCCC4)c3)cn2c1	?	-5%	-1	5	1%	-3%
CCOC(=O)C1CCN(C(=O)c2ccc(S(=O)(=O)Nc3ccccc3Cl)cc2)CC1	-6%	?	-5	?	2%	12µM*
Cc1ccccc1N1C(=O)C(Cl)=C(N2CCCCCC2)C1=O	-15%	29µM*	1	10	-12%	?
COc1ccc(N(CC(=O)Nc2nc3ccc(C)cc3s2)S(=O)(=O)c2c(C)nn(C)c2C)cc1	18µM*	?	14	9	5%	?
C#Cc1ccc([C@@H]2C=C(C(=O)Nc3ccccc3)O[C@H](OCC)[C@H]2CCCO)cc1	?	16µM*	0	?	3%	13µM*
COc1ccc2oc(=O)c(C(=O)NCc3ccccc3)cc2c1	2%	?	24	-17	.	-10%
COc1ccc(CNC(=O)c2cc3c(=O)[nH]c4ccccc4c3n2C)c(OC)c1	.	?	.	.	7%	?
Nc1ccc(O)cc1	.	7.7µM*	-14	.	15%	12µM*
CN1CCN(C2=Nc3cc(F)ccc3Cc3ccccc32)CC1	.	?	.	.	5%	?
O=S(=O)(c1ccc(NC(=S)N/N=C/c2ccc(N3CCOCC3)cc2)cc1)N1CCOCC1	-17%	4.1µM*	-13	13	7%	3.7µM*
COc1ccc(C2=NN(C(=O)c3ccccc3)C(c3ccc(OC)c(OC)c3)C2)cc1OC (centres undefined)	-2%	-26%	18	?	.	4%
O=C(/C=C/[C@H]1O[C@@H](n2ccc(=O)[nH]c2=O)[C@H](O)[C@@H]1O)N1CCN(Cc2ccc(F)cc2)CC1	.	6%	.	26	.	9%
Cc1ccc2[nH]c3c(N4CCc5ccccc5C4)ncnc3c2c1	?	2.9µM*	13	-83*	6%	3.7µM*
SMILES	ELG1 repair inh	TDP1 cell CPT	Giardia kill	IL1B secr inh	TDP1 inh	DT40 TDP1 no CPT
COc1ccc(CNC(=O)c2cccn2-c2nnc(N3CCCCC3)s2)c(OC)c1	.	?	.	.	0%	23µM*
CCCCOc1ccc(/C=C(\C#N)C(=O)NC2CC2)cc1	.	?	-16	-17	.	29µM*
COC(=O)CSc1ncc2c(n1)-c1ccccc1N(Cc1cccc(F)c1)S2(=O)=O	.	11%	.	.	8%	4%
COc1cccc(N2C(=O)CN(Cc3cc(OC)c(OC)c(OC)c3)C2=S)c1	0%	-3%	-6	27	.	21µM*
CNC(CC(=O)O)C(=O)O (centres undefined)	.	10%	.	.	19%[56.1 µM]	0%
CCCCC(=O)OC1CCC2C3CCc4cc(O)ccc4C3CC[C@]12C (some centres undefined)	.	.	.	.	5%	.
COc1ccc(C(=O)NC2CCCc3c2cnn3-c2cccc(C)c2C)o1 (centres undefined)	0%	21µM*	-19	0	5%	23µM*
CCOc1cc(/C=N/NC(=O)c2cccc([N+](=O)[O-])c2)ccc1OS(=O)(=O)c1ccccc1	?	?	13	-11	2%	18µM*
CCOc1ccc(Br)cc1CNc1ccc2c(c1)OCCO2	11%	-5%	12	?	11%	-4%
Cc1c(C(=O)N2CCCC2)oc2c1-c1nn(CC(=O)NCc3ccccc3F)cc1CC2	.	?	.	.	3%	?
COc1ccc(-c2ccc(C(C)=O)cc2)cc1C1C2C=CCCC2(C)C(=O)N1Cc1ccccc1 (centres undefined)	.	.	4	.	7%	.
COc1cccc(N2CCN(C(=O)c3ccc(CS(=O)c4ccc(Cl)cc4)o3)CC2)c1 (centres undefined)	?	0.73µM*	-18	24	4%	0.92µM*
COc1cc(NC(=O)NCCN2CCN(c3ccc(Cl)cc3)CC2)ccc1C	?	?	-3	-60*	2%	?
